# Results reported in PMC7862700, “An all-to-all approach to the identification of sequence-specific readers for epigenetic DNA modifications on cytosine”.
# Tests used:
# Assay in all cases: DAPPL (digital affinity profiling via proximity ligation, sequencing); 10 mM Tris-HCl pH 7.5, 50 mM NaCl, 1 mM DTT, 4% glycerol, room temperature, 30 min; GST-TFs on glutathione beads, 16-mer random dsDNA library, 0.1% formaldehyde crosslink after washing; high values mean tight binding
# FLI1 = molecular target: T1, FLI1 (Homo sapiens, UniProt Q01543 1-452); details: protein: recombinant; tags: N-terminal GST; dsDNA, one strand shown
# T1 sequence: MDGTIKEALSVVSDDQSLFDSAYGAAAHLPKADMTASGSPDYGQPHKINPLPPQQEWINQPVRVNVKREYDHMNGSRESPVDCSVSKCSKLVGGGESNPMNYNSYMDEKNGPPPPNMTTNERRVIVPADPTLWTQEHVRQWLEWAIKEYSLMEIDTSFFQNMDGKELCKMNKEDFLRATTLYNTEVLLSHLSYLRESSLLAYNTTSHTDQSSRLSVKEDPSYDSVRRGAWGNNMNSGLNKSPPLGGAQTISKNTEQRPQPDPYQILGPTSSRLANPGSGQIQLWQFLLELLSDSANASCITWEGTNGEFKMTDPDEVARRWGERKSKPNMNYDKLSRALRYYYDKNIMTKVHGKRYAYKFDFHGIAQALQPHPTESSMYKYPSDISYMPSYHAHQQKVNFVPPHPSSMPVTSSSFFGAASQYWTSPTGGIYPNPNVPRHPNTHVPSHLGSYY
# Procedure, shortened: (§1)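 Sequencing on an Illumina NextSeq500 followed washing, crosslinking with 0.1% formaldehyde, proximity ligation (BsaI/T4 ligase, 1 h, 37 °C) and PCR amplification of pools that had been incubated for 30 min at room temperature with 200 nmole of a random double-stranded 16-mer DNA library in Tris/NaCl/DTT/glycerol buffer. Each pool held DNA-barcoded human transcription factors, expressed in yeast as GST fusions and captured on glutathione beads, plus a tag-only sample. Binding signal is a hexamer's read frequency for a factor divided by its frequency in the tag-only sample.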
# ELK1 = molecular target: T2, ELK1 (Homo sapiens, UniProt P19419 1-428); details: protein: recombinant; tags: N-terminal GST; dsDNA, one strand shown
# T2 sequence: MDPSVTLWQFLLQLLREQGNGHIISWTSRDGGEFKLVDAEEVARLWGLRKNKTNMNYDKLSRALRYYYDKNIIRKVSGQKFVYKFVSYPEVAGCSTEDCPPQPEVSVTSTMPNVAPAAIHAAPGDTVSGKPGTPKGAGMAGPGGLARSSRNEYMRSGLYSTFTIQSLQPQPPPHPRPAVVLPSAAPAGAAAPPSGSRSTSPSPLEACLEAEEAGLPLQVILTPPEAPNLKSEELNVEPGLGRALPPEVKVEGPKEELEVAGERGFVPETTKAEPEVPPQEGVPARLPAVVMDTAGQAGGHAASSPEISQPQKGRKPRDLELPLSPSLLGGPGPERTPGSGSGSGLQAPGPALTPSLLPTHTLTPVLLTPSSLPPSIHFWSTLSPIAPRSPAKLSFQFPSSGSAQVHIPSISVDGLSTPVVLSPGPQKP
# Procedure, shortened: as §1
# GABPA = molecular target: T3, GABPA (Homo sapiens, UniProt Q06546 1-454); details: protein: recombinant; tags: N-terminal GST; dsDNA, one strand shown
# T3 sequence: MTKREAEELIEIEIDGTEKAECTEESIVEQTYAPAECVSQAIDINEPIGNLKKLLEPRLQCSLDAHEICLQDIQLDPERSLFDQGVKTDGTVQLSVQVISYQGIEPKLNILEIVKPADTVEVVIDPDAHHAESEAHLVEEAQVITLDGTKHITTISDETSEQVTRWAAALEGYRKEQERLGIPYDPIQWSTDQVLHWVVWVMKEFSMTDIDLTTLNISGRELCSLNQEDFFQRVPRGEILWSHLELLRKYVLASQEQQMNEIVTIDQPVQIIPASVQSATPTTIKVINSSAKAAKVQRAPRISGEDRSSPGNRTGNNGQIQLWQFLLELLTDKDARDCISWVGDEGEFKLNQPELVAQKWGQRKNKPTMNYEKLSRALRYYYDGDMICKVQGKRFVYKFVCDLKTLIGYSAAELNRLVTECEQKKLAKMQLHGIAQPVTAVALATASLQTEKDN
# Procedure, shortened: as §1
# ERG = molecular target: T4, ERG (Homo sapiens, UniProt P11308 1-479); details: protein: recombinant; tags: N-terminal GST; dsDNA, one strand shown
# T4 sequence: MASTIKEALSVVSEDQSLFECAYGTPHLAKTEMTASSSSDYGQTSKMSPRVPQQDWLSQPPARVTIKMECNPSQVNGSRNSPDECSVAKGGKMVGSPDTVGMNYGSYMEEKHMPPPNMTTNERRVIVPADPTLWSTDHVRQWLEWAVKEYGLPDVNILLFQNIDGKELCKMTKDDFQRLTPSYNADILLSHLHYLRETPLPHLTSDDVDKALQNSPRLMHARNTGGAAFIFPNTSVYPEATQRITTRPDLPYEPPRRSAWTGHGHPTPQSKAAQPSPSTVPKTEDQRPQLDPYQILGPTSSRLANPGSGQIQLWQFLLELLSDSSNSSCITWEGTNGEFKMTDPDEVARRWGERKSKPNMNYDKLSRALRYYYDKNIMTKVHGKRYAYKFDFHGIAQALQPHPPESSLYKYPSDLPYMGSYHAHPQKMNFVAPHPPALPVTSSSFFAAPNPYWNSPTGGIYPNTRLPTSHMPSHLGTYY
# Procedure, shortened: as §1
# ELF1 = ELF1 (Homo sapiens, UniProt P32519 1-619); details: protein: recombinant; tags: N-terminal GST; dsDNA, one strand shown
# Sequence of ELF1 (P32519 whole entry): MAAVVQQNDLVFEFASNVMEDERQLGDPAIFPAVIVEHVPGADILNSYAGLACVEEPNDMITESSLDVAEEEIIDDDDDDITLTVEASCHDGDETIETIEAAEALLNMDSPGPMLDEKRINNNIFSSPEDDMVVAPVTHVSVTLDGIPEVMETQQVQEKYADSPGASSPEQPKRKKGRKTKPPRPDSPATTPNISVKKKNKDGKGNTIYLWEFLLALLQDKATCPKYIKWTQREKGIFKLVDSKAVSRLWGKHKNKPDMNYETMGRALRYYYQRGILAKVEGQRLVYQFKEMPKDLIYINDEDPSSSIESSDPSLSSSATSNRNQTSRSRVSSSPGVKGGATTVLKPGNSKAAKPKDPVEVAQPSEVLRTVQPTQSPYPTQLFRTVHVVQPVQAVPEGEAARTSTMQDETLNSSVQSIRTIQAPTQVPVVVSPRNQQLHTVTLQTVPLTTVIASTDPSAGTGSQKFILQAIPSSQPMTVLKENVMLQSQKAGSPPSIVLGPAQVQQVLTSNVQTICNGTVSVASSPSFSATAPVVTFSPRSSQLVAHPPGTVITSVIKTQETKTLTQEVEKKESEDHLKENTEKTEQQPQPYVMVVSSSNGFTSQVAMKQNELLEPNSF
# Procedure, shortened: as §1
# EHF = molecular target: T5, EHF (Homo sapiens, UniProt Q9NZC4 1-300); details: protein: recombinant; tags: N-terminal GST; dsDNA, one strand shown
# T5 sequence: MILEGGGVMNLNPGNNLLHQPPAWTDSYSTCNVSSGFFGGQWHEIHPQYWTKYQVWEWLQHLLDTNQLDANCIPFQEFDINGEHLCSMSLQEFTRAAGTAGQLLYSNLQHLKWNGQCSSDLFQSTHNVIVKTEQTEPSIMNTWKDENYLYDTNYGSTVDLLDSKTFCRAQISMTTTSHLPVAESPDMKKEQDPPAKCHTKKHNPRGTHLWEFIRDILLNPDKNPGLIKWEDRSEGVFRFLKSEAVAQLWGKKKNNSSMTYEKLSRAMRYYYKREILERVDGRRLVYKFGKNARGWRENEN
# Procedure, shortened: as §1
# SPI1 = SPI1 (Homo sapiens, UniProt P17947 1-270); details: protein: recombinant; tags: N-terminal GST; dsDNA, one strand shown
# Procedure, shortened: as §1
# SPIB = SPIB (Homo sapiens, UniProt Q01892 1-262); details: protein: recombinant; tags: N-terminal GST; dsDNA, one strand shown
# Sequence of SPIB (Q01892 whole entry): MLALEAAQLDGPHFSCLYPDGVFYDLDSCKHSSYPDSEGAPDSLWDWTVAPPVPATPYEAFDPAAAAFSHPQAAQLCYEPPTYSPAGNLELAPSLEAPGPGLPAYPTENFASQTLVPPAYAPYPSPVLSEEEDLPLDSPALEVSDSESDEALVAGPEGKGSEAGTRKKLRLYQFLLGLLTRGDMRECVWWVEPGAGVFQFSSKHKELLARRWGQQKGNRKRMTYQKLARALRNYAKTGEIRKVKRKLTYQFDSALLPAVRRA
# Procedure, shortened: as §1
# ELK3 = molecular target: T6, ELK3 (Homo sapiens, UniProt P41970 1-407); details: protein: recombinant; tags: N-terminal GST; dsDNA, one strand shown
# T6 sequence: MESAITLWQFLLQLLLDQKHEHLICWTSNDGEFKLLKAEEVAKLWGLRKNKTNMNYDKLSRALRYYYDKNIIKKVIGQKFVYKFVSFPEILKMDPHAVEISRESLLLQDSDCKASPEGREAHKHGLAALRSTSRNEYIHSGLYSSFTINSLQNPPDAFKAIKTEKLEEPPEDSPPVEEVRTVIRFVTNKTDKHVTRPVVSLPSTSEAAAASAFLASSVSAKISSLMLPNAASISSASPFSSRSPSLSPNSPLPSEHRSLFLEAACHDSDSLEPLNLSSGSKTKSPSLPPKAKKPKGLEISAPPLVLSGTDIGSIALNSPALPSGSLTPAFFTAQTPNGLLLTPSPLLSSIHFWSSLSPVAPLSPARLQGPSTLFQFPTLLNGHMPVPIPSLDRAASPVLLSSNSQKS
# Procedure, shortened: as §1
# FEV = molecular target: T7, FEV (Homo sapiens, UniProt Q99581 1-238); details: protein: recombinant; tags: N-terminal GST; dsDNA, one strand shown
# T7 sequence: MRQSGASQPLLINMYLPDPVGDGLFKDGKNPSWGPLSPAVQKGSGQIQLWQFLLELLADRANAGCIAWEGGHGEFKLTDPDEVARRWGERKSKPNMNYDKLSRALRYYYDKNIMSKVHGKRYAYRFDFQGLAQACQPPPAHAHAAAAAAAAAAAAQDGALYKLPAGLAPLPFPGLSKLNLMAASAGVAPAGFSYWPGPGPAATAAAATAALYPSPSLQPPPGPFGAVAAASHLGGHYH
# Procedure, shortened: as §1
# ETV5 = ETV5 (Homo sapiens, UniProt P41161 1-510); details: protein: recombinant; tags: N-terminal GST; dsDNA, one strand shown
# Sequence of ETV5 (P41161 whole entry): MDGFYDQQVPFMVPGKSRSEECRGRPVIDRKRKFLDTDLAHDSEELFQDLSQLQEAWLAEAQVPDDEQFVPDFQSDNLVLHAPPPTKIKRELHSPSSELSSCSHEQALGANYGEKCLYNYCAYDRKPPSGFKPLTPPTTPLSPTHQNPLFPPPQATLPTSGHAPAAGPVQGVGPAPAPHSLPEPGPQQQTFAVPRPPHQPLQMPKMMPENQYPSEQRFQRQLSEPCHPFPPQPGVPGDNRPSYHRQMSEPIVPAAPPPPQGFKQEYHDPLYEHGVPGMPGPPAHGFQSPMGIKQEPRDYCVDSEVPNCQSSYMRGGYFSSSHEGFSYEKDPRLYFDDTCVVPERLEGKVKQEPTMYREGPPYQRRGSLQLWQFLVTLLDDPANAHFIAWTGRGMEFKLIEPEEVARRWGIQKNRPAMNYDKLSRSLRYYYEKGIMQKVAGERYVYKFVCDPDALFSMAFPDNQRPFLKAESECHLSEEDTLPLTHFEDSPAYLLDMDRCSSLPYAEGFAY
# Procedure, shortened: as §1
# HSF1 = HSF1 (Homo sapiens, UniProt Q00613 1-529); details: protein: recombinant; tags: N-terminal GST; chain copies: 3; dsDNA, one strand shown
# Sequence of HSF1 (Q00613 whole entry): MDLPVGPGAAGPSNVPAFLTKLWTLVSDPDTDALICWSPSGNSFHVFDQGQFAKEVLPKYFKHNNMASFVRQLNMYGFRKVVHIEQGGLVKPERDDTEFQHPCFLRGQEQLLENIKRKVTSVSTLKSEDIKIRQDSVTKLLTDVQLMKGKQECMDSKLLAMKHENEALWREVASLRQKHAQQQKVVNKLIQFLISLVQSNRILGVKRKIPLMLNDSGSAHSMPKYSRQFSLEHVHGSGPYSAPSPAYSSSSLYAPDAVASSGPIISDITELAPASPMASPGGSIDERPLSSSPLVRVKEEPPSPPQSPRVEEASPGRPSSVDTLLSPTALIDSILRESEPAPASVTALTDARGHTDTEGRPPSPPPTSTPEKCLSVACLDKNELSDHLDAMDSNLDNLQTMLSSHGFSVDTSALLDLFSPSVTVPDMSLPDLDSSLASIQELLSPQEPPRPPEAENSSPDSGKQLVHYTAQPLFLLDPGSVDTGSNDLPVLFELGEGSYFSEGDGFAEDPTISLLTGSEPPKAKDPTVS
# Procedure, shortened: as §1
# SPIC = molecular target: T8, SPIC (Homo sapiens, UniProt Q8N5J4 1-248); details: protein: recombinant; tags: N-terminal GST; dsDNA, one strand shown
# T8 sequence: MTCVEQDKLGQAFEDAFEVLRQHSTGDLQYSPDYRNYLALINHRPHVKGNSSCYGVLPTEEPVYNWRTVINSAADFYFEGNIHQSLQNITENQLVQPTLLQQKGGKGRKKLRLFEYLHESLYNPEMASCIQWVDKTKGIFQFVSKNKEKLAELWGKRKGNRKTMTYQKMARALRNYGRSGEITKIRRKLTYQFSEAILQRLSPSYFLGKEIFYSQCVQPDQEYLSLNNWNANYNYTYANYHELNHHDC
# Procedure, shortened: as §1
# ELF4 = ELF4 (Homo sapiens, UniProt Q99607 1-663); details: protein: recombinant; tags: N-terminal GST; dsDNA, one strand shown
# Sequence of ELF4 (Q99607 whole entry): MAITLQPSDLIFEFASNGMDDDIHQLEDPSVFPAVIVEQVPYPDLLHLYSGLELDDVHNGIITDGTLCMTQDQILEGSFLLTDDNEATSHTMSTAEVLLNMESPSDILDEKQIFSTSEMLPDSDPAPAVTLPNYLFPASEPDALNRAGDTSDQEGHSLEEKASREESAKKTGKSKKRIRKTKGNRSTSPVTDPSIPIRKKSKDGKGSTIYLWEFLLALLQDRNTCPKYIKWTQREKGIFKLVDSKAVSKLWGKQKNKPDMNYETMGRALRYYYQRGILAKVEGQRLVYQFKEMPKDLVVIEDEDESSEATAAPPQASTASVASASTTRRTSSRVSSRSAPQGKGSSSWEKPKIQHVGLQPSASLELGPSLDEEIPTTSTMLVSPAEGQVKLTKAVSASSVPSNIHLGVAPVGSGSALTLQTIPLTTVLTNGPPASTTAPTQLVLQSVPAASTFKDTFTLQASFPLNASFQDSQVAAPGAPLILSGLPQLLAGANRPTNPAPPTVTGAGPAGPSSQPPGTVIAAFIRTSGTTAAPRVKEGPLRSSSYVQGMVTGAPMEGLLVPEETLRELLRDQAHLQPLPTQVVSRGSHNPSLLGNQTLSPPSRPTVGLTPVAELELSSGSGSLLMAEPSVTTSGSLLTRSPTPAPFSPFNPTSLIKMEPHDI
# Procedure, shortened: as §1
# ELK4 = molecular target: T9, ELK4 (Homo sapiens, UniProt P28324-2 1-405); details: protein: recombinant; tags: N-terminal GST; dsDNA, one strand shown
# T9 sequence: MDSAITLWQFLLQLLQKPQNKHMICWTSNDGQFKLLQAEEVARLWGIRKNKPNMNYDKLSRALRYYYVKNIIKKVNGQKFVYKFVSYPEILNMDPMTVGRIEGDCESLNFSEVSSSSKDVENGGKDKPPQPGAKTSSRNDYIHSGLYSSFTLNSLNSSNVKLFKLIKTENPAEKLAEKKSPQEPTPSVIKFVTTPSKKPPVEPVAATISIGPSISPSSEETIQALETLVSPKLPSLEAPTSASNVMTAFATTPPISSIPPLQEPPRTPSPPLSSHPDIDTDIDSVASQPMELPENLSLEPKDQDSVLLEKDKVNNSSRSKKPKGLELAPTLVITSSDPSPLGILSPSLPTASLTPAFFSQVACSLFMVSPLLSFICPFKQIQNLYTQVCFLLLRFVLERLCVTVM
# Procedure, shortened: as §1
# ETV2 = molecular target: T10, ETV2 (Homo sapiens, UniProt O00321 1-342); details: protein: recombinant; tags: N-terminal GST; dsDNA, one strand shown
# T10 sequence: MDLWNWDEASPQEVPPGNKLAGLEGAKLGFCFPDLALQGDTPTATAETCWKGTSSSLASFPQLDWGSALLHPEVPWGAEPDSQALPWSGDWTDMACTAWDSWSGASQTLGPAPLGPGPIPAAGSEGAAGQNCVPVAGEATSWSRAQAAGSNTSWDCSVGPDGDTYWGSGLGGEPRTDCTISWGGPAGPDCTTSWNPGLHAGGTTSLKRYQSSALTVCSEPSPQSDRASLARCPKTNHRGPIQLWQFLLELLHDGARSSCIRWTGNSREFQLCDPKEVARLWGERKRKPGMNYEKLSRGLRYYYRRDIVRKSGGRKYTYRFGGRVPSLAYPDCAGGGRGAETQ
# Procedure, shortened: as §1
# ELF3 = molecular target: T11, ELF3 (Homo sapiens, UniProt P78545 1-371); details: protein: recombinant; tags: N-terminal GST; dsDNA, one strand shown
# T11 sequence: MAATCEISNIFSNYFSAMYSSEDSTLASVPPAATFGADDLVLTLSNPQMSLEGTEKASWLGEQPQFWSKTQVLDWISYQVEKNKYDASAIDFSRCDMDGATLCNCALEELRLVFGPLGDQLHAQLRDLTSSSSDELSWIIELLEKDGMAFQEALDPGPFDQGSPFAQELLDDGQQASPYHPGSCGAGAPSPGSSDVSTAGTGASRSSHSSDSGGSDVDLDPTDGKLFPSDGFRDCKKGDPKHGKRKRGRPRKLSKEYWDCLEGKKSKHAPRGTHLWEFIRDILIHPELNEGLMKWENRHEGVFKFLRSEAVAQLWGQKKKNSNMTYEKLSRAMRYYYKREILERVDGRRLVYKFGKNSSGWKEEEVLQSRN
# Procedure, shortened: as §1
# CRX = CRX (Homo sapiens, UniProt O43186 1-299); details: protein: recombinant; tags: N-terminal GST; dsDNA, one strand shown
# Sequence of CRX (O43186 whole entry): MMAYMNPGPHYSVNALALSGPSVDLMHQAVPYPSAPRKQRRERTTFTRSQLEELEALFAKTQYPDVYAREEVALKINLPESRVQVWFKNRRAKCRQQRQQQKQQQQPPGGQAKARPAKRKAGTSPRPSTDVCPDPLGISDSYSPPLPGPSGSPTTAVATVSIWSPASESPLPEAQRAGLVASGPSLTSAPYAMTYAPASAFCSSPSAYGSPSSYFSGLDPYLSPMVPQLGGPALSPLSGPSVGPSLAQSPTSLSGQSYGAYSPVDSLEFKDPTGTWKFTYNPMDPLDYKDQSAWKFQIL
# Procedure, shortened: as §1
# ETV1 = ETV1 (Homo sapiens, UniProt P50549 1-477); details: protein: recombinant; tags: N-terminal GST; dsDNA, one strand shown
# Sequence of ETV1 (P50549 whole entry): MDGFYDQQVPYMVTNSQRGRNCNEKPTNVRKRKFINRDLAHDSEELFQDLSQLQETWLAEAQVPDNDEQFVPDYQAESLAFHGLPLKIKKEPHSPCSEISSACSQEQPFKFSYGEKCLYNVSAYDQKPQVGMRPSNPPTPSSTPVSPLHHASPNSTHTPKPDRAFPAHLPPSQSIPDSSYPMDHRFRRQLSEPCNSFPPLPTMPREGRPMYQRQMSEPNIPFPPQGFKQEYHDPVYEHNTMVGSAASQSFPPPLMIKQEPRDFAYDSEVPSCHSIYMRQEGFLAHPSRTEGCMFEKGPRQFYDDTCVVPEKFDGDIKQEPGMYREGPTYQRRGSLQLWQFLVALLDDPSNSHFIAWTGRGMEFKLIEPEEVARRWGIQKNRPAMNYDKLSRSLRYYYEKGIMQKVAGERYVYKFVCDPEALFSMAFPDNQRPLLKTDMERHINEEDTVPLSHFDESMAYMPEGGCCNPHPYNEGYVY
# Procedure, shortened: as §1
sequence,measurement,setting,value
CCGACC,binding signal,FLI1,"1.66 fold enrichment (6-mer frequency, TF over GST control)"
same,binding signal,ELK1,"1.59 fold enrichment (6-mer frequency, TF over GST control)"
same,binding signal,GABPA,"1.65 fold enrichment (6-mer frequency, TF over GST control)"
same,binding signal,ERG,"1.55 fold enrichment (6-mer frequency, TF over GST control)"
same,binding signal,ELF1,"1.47 fold enrichment (6-mer frequency, TF over GST control)"
same,binding signal,EHF,"1.44 fold enrichment (6-mer frequency, TF over GST control)"
same,binding signal,SPI1,"1.42 fold enrichment (6-mer frequency, TF over GST control)"
same,binding signal,SPIB,"1.57 fold enrichment (6-mer frequency, TF over GST control)"
same,binding signal,ELK3,"1.8 fold enrichment (6-mer frequency, TF over GST control)"
same,binding signal,FEV,"1.71 fold enrichment (6-mer frequency, TF over GST control)"
same,binding signal,ETV5,"1.5 fold enrichment (6-mer frequency, TF over GST control)"
same,binding signal,HSF1,"1.14 fold enrichment (6-mer frequency, TF over GST control)"
same,binding signal,SPIC,"1.45 fold enrichment (6-mer frequency, TF over GST control)"
same,binding signal,ELF4,"1.54 fold enrichment (6-mer frequency, TF over GST control)"
same,binding signal,ELK4,"1.61 fold enrichment (6-mer frequency, TF over GST control)"
same,binding signal,ETV2,"1.46 fold enrichment (6-mer frequency, TF over GST control)"
same,binding signal,ELF3,"1.63 fold enrichment (6-mer frequency, TF over GST control)"
same,binding signal,CRX,"1.13 fold enrichment (6-mer frequency, TF over GST control)"
same,binding signal,ETV1,"1.53 fold enrichment (6-mer frequency, TF over GST control)"
